This is an account of results in PubChem BioAssay AID602137 (NMMLSC, 2011).

Activity calls are given as the source filed them.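 Rule for the calls: active = EC50 at most 10 µM with percent response changing by at least 30% across doses, from a valid fit; inactive = the rest.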

The nature of the test: disruption of GST–glutathione bead interaction – biochemical, flow cytometry beads, round 1, counter-screen for Rab7 GTPase inhibitor project, SAR follow-up (AID 602137). The note with it: GST-GFP on GSH beads; series mostly up to 100 µM. A general note: A flow cytometer gives signals particle by particle.
For the compound `Cc1ccc(Nc2nc3sc4c(c3c(=O)o2)CCN(C)C4)cc1`, the compound was classed as inactive. For `CN1CCc2c(sc(NC(=O)Nc3ccc(F)cc3)c2C(=O)O)C1` the value was “inactive”. For `CC1(C)Cc2c(sc(NC(=O)NC(=O)c3ccccc3)c2C(=O)O)CO1` the value was “inactive”; for `O=C(NC(=S)Nc1sc2c(c1C(=O)O)CCOC2)c1ccccc1`, “inactive”; for `CCOC(=O)c1c(N)sc2ccccc12`, “inactive”. For `Cc1ccc(NC(=O)Nc2sc3c(c2C(=O)O)CCN(C)C3)cc1` the value was “inactive”; for `CCOC(=O)c1c(NC(=O)Nc2ccc(F)cc2)sc2c1CCN(C)C2`, “inactive”; for `COc1ccc(C2CC(c3ccccc3)=NN2c2ccc(S(N)(=O)=O)cc2)cc1` (stereo not given), “inactive”. Take `CCOC(=O)c1c(NC(=O)Nc2ccc(C)cc2)sc2c1CCN(C)C2`: the compound was called inactive. As to `CC1(C)Cc2c(sc(NC(=S)NC(=O)c3ccccc3F)c2C(=O)O)CO1`, the compound was called inactive.

Take `CC1Cc2c(sc(NC(=S)NC(=O)c3ccccc3)c2C(=O)O)CO1` (stereo not given): the call was inactive. Turning to `CN1CCc2c(sc3nc(Nc4ccc(F)cc4)oc(=O)c23)C1`, the call was inactive.

Regarding `CC(C)(C)OC(=O)c1c(NC(=S)NC(=O)c2ccccc2)sc2c1CCOC2`, the result was inactive.

Consider `NS(=O)(=O)c1ccc(N2N=C(c3ccccc3)CC2c2ccccc2)cc1` (stereo not given), for which the call was inactive. With `CC1(C)Cc2c(sc(NC(=S)NC(=O)c3ccccc3)c2C(=O)O)CO1`, the result was inactive. As for `CC1(C)Cc2c(sc(NC(=S)NC(=O)c3cccc(F)c3)c2C(=O)O)CO1`, the result was inactive. For `CC1(C)Cc2c(sc(NC(=O)Cc3ccccc3)c2C(=O)O)CO1`, the compound was called inactive. For `COC(=O)c1c(NC(=S)NC(=O)c2ccccc2)sc2c1CC(C)(C)OC2` the value was “inactive”.

As for `CCOC(=O)c1c(NC(=O)NC(C)(C)C)sc2c1CCN(C)C2`, the outcome was inactive.

As to `CCOC(=O)c1c(NC(=S)NC(=O)c2ccccc2)sc2ccccc12`, the compound was classed as inactive.

Consider `CC1(C)Cc2c(sc(NC(=S)NC(=O)c3cccc(Br)c3)c2C(=O)O)CO1`, for which the compound was classed as inactive. For `CC1(C)Cc2c(sc(NC(=S)Nc3ccccc3)c2C(=O)O)CO1` the value was “inactive”. Take `CC1(C)CCc2sc(NC(=S)NC(=O)c3ccccc3)c(C(=O)O)c2C1`: the compound was called inactive. Consider `CC1(C)Cc2c(sc(NC(=S)NC(=O)c3ccccc3Br)c2C(=O)O)CO1`, for which the compound was called inactive. Turning to `COc1cccc(C(=O)NC(=S)Nc2sc3c(c2C(=O)O)CC(C)(C)OC3)c1`, the compound was classed as inactive.

Turning to `COc1ccc(C(=O)NC(=S)Nc2sc3c(c2C(=O)O)CC(C)(C)OC3)cc1`, the result was inactive. For `O=C(C#Cc1ccccc1)c1cccc([N+](=O)[O-])c1` the value was “inactive”; for `COC(=O)c1c(N)sc2c1CC(C)(C)OC2`, “inactive”. For `CCOC(=O)c1c(NC(=S)Nc2ccccc2)sc2c1CC(C)(C)OC2` the value was “inactive”; for `CC1(C)Cc2c(sc(NC(=S)NC(=O)c3ccc(Br)cc3)c2C(=O)O)CO1`, “inactive”.
